# Where “and” joins values, the source holds several entries; their conditions need not be identical. Equal entries are not always repeated. Unmarked numbers belong to inactive results. Inconclusive results are not listed. For some assays here: Entries with a potency or affinity are not part of this list. Calls of active or inactive are those of the source.
# How the values were obtained:
# [1] = Ebola virus entry assay, blue channel fluorescence
# [2] = Ebola virus entry assay, green fluorescence channel
# [3] = Ebola virus entry assay, ratio channel readout
# [4] = Ebola virus entry assay, blue channel fluorescence; remark: listed apart in the source
# [5] = Ebola virus entry cell assay, ratio channel
# [6] = qHTS Assay for Identifying Gametocytocidal Compounds (AID 743244; active = well fitted curve in the direction sought with a large enough effect; note: potency is the fitted concentration of half-maximal effect;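 for max response: % is set by controls: 0 for no effect and ±100 for the full control effect; actives lower the fluorescent signal which means gametocytes are killed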); settings: P. falciparum 3D7 stage III-V gametocytes, alamarBlue, 72 h; max response: active compounds read low
# Procedure, shortened: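 3D7 gametocytes, stages III–V, 20,000/well; cpd 72 h, 37 °C/5% CO2; + alamarBlue 24 h; fluor. Ex 525/Em 598.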
# [7] = Ebola virus entry reporter assay, green channel fluorescence
# [8] = Ebola virus entry assay, reporter ratio channel; AC50: Channel type: primary unless noted; outcome: Channel type: primary unless noted
# [9] = Ebola virus entry assay, blue channel (ratio component)
smiles,measurement,setting,value
CO/N=C(/C(=O)N[C@@H]1C(=O)N2C(C(=O)O)=C(COC(N)=O)CS[C@H]12)c1ccco1,outcome,[1],inactive
same,outcome,[2],inactive
same,outcome,[3],inactive
same,outcome,[4],inactive
same,outcome,[5],inactive
Cc1nnc2n1-c1ccc(Cl)cc1C(c1ccccc1)=NC2,max response,[6],35.3%
same,outcome,[1],inactive
same,outcome,[2],inactive
same,outcome,[3],inactive
same,outcome,[4],inactive
same,outcome,[5],inactive
C[C@]12C=CC(=O)N[C@@H]1CC[C@@H]1[C@@H]2CC[C@]2(C)[C@@H](C(=O)Nc3cc(C(F)(F)F)ccc3C(F)(F)F)CC[C@@H]12,outcome,[1],inactive
same,outcome,[2],inactive
same,outcome,[3],inactive
same,outcome,[5],inactive
CC(C)C[C@H]1C(=O)N2CCC[C@H]2[C@]2(O)O[C@](NC(=O)[C@@H]3C=C4c5cccc6[nH]c(Br)c(c56)C[C@H]4N(C)C3)(C(C)C)C(=O)N12,Potency,[6],22.4 µM (active) and 1.26 µM (active)
same,outcome,[1],inactive
same,outcome,[2],inactive
same,outcome,[3],inactive
same,outcome,[7],inactive
same,outcome,[5],inactive
CC[C@H]1OC(=O)[C@H](C)C(=O)[C@H](C)[C@@H](O[C@@H]2O[C@H](C)C[C@H](N(C)C)[C@H]2O)[C@](C)(OC)C[C@@H](C)C(=O)[C@H](C)[C@H]2N(CCCCn3cnc(-c4cccnc4)c3)C(=O)O[C@]12C,outcome,[1],inactive
same,outcome,[2],inactive
same,outcome,[3],inactive
same,outcome,[4],inactive
same,outcome,[5],inactive
O=C(OC1C[C@@H]2CC3C[C@H](C1)N2CC3=O)c1c[nH]c2ccccc12 (stereo partly drawn),outcome,[1],inactive
same,outcome,[2],inactive
same,outcome,[3],inactive
same,outcome,[7],inactive
same,outcome,[5],inactive
CC(C)(C)NC[C@H](O)COc1ccccc1C1CCCC1,AC50,[1],4.47 µM (active)
same,outcome,[2],inactive
same,AC50,[3],3.55 µM (active)
same,outcome,[7],inactive
same,AC50,[5],3.55 µM (active)
Cc1c(N)nc([C@H](CC(N)=O)NC[C@H](N)C(N)=O)nc1C(=O)N[C@H](C(=O)N[C@H](C)[C@@H](O)[C@H](C)C(=O)N[C@H](C(=O)NCCc1nc(-c2nc(C(=O)NCCCCN=C(N)N)cs2)cs1)[C@@H](C)O)[C@@H](O[C@@H]1O[C@@H](CO)[C@@H](O)[C@H](O)[C@@H]1O[C@H]1O[C@H](CO)[C@@H](O)[C@H](OC(N)=O)[C@@H]1O)c1cnc[nH]1,outcome,[1],inactive
same,outcome,[2],inactive
same,outcome,[3],inactive
same,outcome,[4],inactive
same,outcome,[5],inactive
CC(=O)N=c1sc(S(N)(=O)=O)nn1C,outcome,[1],inactive
same,outcome,[2],inactive
same,outcome,[3],inactive
same,outcome,[4],inactive
same,outcome,[5],inactive
O=C(O[C@H]1CN2CCC1CC2)N1CCc2ccccc2[C@@H]1c1ccccc1,AC50,[1],10 µM (active)
same,outcome,[2],inactive
same,AC50,[3],7.95 µM (active)
same,AC50,[5],7.94 µM (active)
C[C@@H]1O[C@@H](O[C@H]2CC[C@@]3(C)[C@H](CC[C@@H]4[C@H]3C[C@@H](O)[C@]3(C)[C@@H](C5=CC(=O)OC5)CC[C@]43O)C2)C[C@H](O)[C@@H]1O[C@H]1C[C@H](O)[C@H](O[C@H]2C[C@H](O)[C@@H](O)[C@@H](C)O2)[C@H](C)O1 (stereo in doubt),AC50,[1],1 µM (active)
same,outcome,[2],inactive
same,outcome,[3],inactive
same,outcome,[8],inactive [Channel type: confirmation]
same,outcome,[9],inactive
same,AC50,[5],0.794 µM (active)
CO[C@H]1C[C@@H]2CC[C@@H](C)[C@@](O)(O2)C(=O)C(=O)N2CCCC[C@@H]2C(=O)O[C@H]([C@@H](C)C[C@@H]2CC[C@H](O)[C@H](OC)C2)CC(=O)[C@H](C)C=C(C)[C@@H](O)[C@@H](OC)C(=O)[C@H](C)C[C@H](C)C=CC=CC=C1C,outcome,[1],inactive
same,outcome,[2],inactive
same,outcome,[3],inactive
same,outcome,[8],inactive [Channel type: confirmation]
same,outcome,[9],inactive
same,outcome,[5],inactive
CN[C@@H](C)Cc1ccccc1,max response,[6],5.78%
same,outcome,[1],inactive
same,outcome,[2],inactive
same,outcome,[3],inactive
same,outcome,[4],inactive
same,outcome,[5],inactive

# Reference: PubChem BioAssay (NCATS)
